Growth data for 40 molecules are collected here from PubChem BioAssay (NCI).

About 83,000 compounds went through this panel and 20% of them were active in at least one assay; those are over-represented in the sample as a whole.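 Assay: single dose, 48 h. Readout: percent growth (0 = no net growth; negative = cell death). Active: <10.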 The source made the active and inactive calls.

The subject of the first assay is HOP-62 NSCLC. The experiment in a line: NCI-60 one-dose screen, 48 h (100 = growth as untreated, 0 = no growth, -100 = all killed). To be noted: 10 µM unless noted.
As to `O=C(CNC(=O)c1cccc2ccccc12)Nc1ccccc1Oc1cccc(O)c1`, the growth is 19.2% [5 µM] (inactive). Take `CCN(CC)CCNCC(=O)Oc1ccc(/C=C/C(=O)CC(=O)/C=C/c2ccc(OC(=O)CNCCN(CC)CC)c(OC)c2)cc1OC`: the growth was 34% (inactive). Turning to `COc1ccc(-c2cc(-c3nnc(SCC(=O)Nc4ccc(C(C)=O)cc4)n3-c3ccccc3)c3ccccc3n2)cc1OC`, the growth is 84% (inactive). For `COc1ccc2c(c1)[n+](=O)c(C(=O)/C=C/c1cc(OC)c(OC)c(OC)c1)c(C)n2[O-]`, the growth is 101% (inactive).

`COc1ccc(-c2nc3sc4c(c3c(=O)[nH]2)CCCCCC4)cc1`: the growth is 36.2% (inactive). The same measure, in the same setting: in the case of `CC(=O)Nc1c(Cl)cc2c(c1Cl)Cc1cc([N+](=O)[O-])ccc1-2` it was 69.6% (inactive); in that of `CCN(CC)CCCCCCCNc1c2ccc(Cl)cc2nc2ccc(OC)cc12`, -49.2% (active). Same read-out and setting: under `COc1cc(/C=C/c2cc(/C=C/c3ccc(O)c(OC)c3)n(C(=O)c3ccc(Cl)cc3)n2)ccc1O` stands 20.3% (inactive). Consider `Cc1n(Cc2ccc3ccccc3c2)c2ccccc2[n+]1Cc1ccc2ccccc2c1`, for which the growth was -62% (active). For `CCn1cnc(C[C@H](NC(=O)[C@H](CCCCNC(=O)Nc2cc(C(F)(F)F)cc(C(F)(F)F)c2)NC(=O)Nc2cc(C(F)(F)F)cc(C(F)(F)F)c2)C(=O)OC)c1`, the growth is -75.3% [100 µM] (active). Still for that read-out and setting: under `O=C(Nc1cccc(-n2cc(-c3ccncc3)c(-c3cc(O)cc(Cl)c3)n2)c1)Nc1ccc(Cl)c(Cl)c1` stands -44.2% (active); under `Oc1ccc(/C=N/Nc2nc3ccccc3s2)c(O)c1`, 26.7% (inactive); under `Cc1csc(C#Cc2cncc(O)c2)n1`, 110% (inactive). On the same count and under the same terms, under `COc1cc(/C=C/C(=O)CC(=O)/C=C/c2ccc(OC(=O)CCNC34CC5CC(CC(C5)C3)C4)c(OC)c2)ccc1OC(=O)CCNC12CC3CC(CC(C3)C1)C2` stands 66.9% (inactive); under `N/C(=N\C(N)=N\c1nc2ccccc2s1)c1ccnc(Cl)c1`, 44.4% (inactive); under `COc1ccc(NS(=O)(=O)N2CCCCC2)cc1`, 107% (inactive). With `C=C1CCC2C(C)(COC(=O)CC)C(OC(=O)CC)CCC2(C)C1C/C=C1/C(=O)OCC1OC(=O)CC` (configuration not stated), the growth is -17.7% (active). On the same count and under the same terms, in the case of `Cc1[nH]ccc2cc3nc4ccccc4c3cc12` it was 34.4% (inactive); in that of `CC(C)=CCCC(C)c1ccc(C)c2c1OCN(CC1CCNCC1)C2` (configuration not stated), 95.4% (inactive); in that of `COc1ccc2c(c1)sc1nc(-c3ccc(N(C)C)cc3)cn12`, 105% (inactive). `COc1cc(/C=C/C(=O)C(C(=O)/C=C/c2ccc(OC(=O)CCNc3nnc(C)s3)c(OC)c2)C(=O)CCNc2nnc(C)s2)ccc1OC(=O)CCNc1nnc(C)s1`: the growth is 27.6% (inactive).

On to `O=C(O)c1ccc2cccnc2c1O`, for which the growth is 13.6% (inactive). On to `CC[C@@H](c1ccc(O)c(O)c1)[C@@H](CC)c1ccc(O)c(O)c1`, for which the growth is 106% (inactive). For `Cc1ccc(NC(=O)c2sc3nc4c(cc3c2N)C(=O)CCC4)cc1`, the growth is 114% (inactive). The same measure, in the same setting: in the case of `CCOC(=O)/C=C1/SC(=Nc2ccc(C#N)cc2)N(Cc2ccco2)C1=O` it was 60.3% (inactive); in that of `COP(=O)(OC)C(c1ccc(O)cc1)(c1ccc(O)cc1)c1ccc(O)cc1`, 83.3% (inactive); in that of `COc1ccccc1-n1c(-c2ccc(O)cc2C)cn2c3c(=O)[nH]c(=O)n(C)c3nc12`, 79.3% (inactive).

The next assay concerns NCI-H460 lung. Described as above. The settings on record: 10 µM unless noted.
Take `COc1ccc2ncccc2c1Cc1c(OC)ccc2ncccc12`: the growth is 82.4% (inactive). The same measure, in the same setting: in the case of `COc1cc(C2CC(C3C(=O)N(C)C(=O)N(C)C3=O)=NN2c2cc(Cl)cc(Cl)c2)cc(OC)c1OC` (configuration not stated) it was 94.5% (inactive). Same read-out and setting: in the case of `Cc1sc2nc(NCc3ccccc3)[nH]c(=O)c2c1C` it was 26.6% (inactive); in that of `Cc1cc2c(cc1C)[n+](Cc1ccc3ccccc3n1)cn2Cc1ccc2ccccc2n1`, 0.342% (active).

Regarding `COc1cc(/C=C2\CN(S(=O)(=O)c3ccc(C)cc3)C/C(=C\c3cc(CN4CCOCC4)c(O)c(OC)c3)C2=O)cc(CN2CCOCC2)c1O`, the growth was -46.9% (active). The same measure, in the same setting: under `O=C1NCCc2c1noc2-c1ccccc1` stands 107% (inactive). `C[C@]12CCC(=O)C=C1CC[C@H]1[C@@H]3C[C@@H](O)[C@](O)(C(=O)CO)[C@@]3(C)C[C@H](O)[C@@]12F`: the growth is 93.4% (inactive). In the case of `C/C(=C\CCc1ccsc1)CC/C=C(\C)CCCN1CCSCC1`, the growth was 76.9% (inactive). On to `COC(=O)Nc1ccc2ccc3c(NC(=O)OC)ccc4ccc1c2c43` (tested in a mixture with another compound), for which the growth is 26.5% (inactive).

Consider `O=C(Nc1nc2c(C(F)(F)F)cccc2s1)c1cc(Cl)ccc1O`, for which the growth is 2.33% (active). For `COc1cc(C2=NN(C=O)C(c3cccc(Nc4ccnc5cc(Cl)ccc45)c3)C2)cc(OC)c1OC` (configuration not stated), the growth is 83.4% (inactive). Same read-out and setting: under `COc1cccc(-c2nc(-c3ccc(N)cc3)co2)c1` stands 115% (inactive); under `C[C@@H]1[C@H]2[C@H](C=C3[C@@H]4CC[C@H]5Cc6nc7c(nc6C[C@]5(C)[C@H]4C[C@@H](O)[C@@]32C)C[C@@H]2CC[C@H]3C4=C[C@@H]5O[C@@]6(CC[C@](C)(CO)O6)[C@@H](C)[C@@]5(O)[C@@]4(C)[C@H](O)C[C@@H]3[C@@]2(C)C7)O[C@]12CCC(C)(C)O2`, 0.313% (active).

On to `O=C(CNC(=O)c1cccc2ccccc12)Nc1ccccc1Oc1cccc(O)c1`, for which the growth was 11.2% [5 µM] (inactive). Regarding `CCN(CC)CCNCC(=O)Oc1ccc(/C=C/C(=O)CC(=O)/C=C/c2ccc(OC(=O)CNCCN(CC)CC)c(OC)c2)cc1OC`, the growth was 3.7% (active). Turning to `COc1ccc(-c2cc(-c3nnc(SCC(=O)Nc4ccc(C(C)=O)cc4)n3-c3ccccc3)c3ccccc3n2)cc1OC`, the growth was 103% (inactive). For the molecule `COc1ccc2c(c1)[n+](=O)c(C(=O)/C=C/c1cc(OC)c(OC)c(OC)c1)c(C)n2[O-]`, the growth is 44.7% (inactive). The same measure, in the same setting: under `COc1ccc(-c2nc3sc4c(c3c(=O)[nH]2)CCCCCC4)cc1` stands 33.2% (inactive). `CC(=O)Nc1c(Cl)cc2c(c1Cl)Cc1cc([N+](=O)[O-])ccc1-2`: the growth was 81.3% (inactive).

In the case of `CCN(CC)CCCCCCCNc1c2ccc(Cl)cc2nc2ccc(OC)cc12`, the growth was -67.6% (active). As to `COc1cc(/C=C/c2cc(/C=C/c3ccc(O)c(OC)c3)n(C(=O)c3ccc(Cl)cc3)n2)ccc1O`, the growth was 4.86% (active). Still for that read-out and setting: under `Cc1n(Cc2ccc3ccccc3c2)c2ccccc2[n+]1Cc1ccc2ccccc2c1` stands -73.9% (active); under `CCn1cnc(C[C@H](NC(=O)[C@H](CCCCNC(=O)Nc2cc(C(F)(F)F)cc(C(F)(F)F)c2)NC(=O)Nc2cc(C(F)(F)F)cc(C(F)(F)F)c2)C(=O)OC)c1`, -41.1% [100 µM] (active); under `O=C(Nc1cccc(-n2cc(-c3ccncc3)c(-c3cc(O)cc(Cl)c3)n2)c1)Nc1ccc(Cl)c(Cl)c1`, 0.213% (active). Same read-out and setting: under `Oc1ccc(/C=N/Nc2nc3ccccc3s2)c(O)c1` stands 10.9% (inactive); under `Cc1csc(C#Cc2cncc(O)c2)n1`, 121% (inactive).

Consider `COc1cc(/C=C/C(=O)CC(=O)/C=C/c2ccc(OC(=O)CCNC34CC5CC(CC(C5)C3)C4)c(OC)c2)ccc1OC(=O)CCNC12CC3CC(CC(C3)C1)C2`, for which the growth is 10.3% (inactive).

`N/C(=N\C(N)=N\c1nc2ccccc2s1)c1ccnc(Cl)c1`: the growth is 17.3% (inactive). `COc1ccc(NS(=O)(=O)N2CCCCC2)cc1`: the growth is 113% (inactive). Regarding `C=C1CCC2C(C)(COC(=O)CC)C(OC(=O)CC)CCC2(C)C1C/C=C1/C(=O)OCC1OC(=O)CC` (configuration not stated), the growth is 79.6% (inactive). Still for that read-out and setting: under `Cc1[nH]ccc2cc3nc4ccccc4c3cc12` stands 8.56% (active); under `CC(C)=CCCC(C)c1ccc(C)c2c1OCN(CC1CCNCC1)C2` (configuration not stated), 24.6% (inactive); under `COc1ccc2c(c1)sc1nc(-c3ccc(N(C)C)cc3)cn12`, 85% (inactive).

On to `COc1cc(/C=C/C(=O)C(C(=O)/C=C/c2ccc(OC(=O)CCNc3nnc(C)s3)c(OC)c2)C(=O)CCNc2nnc(C)s2)ccc1OC(=O)CCNc1nnc(C)s1`, for which the growth was -29% (active). As to `O=C(O)c1ccc2cccnc2c1O`, the growth is 6.87% (active). `CC[C@@H](c1ccc(O)c(O)c1)[C@@H](CC)c1ccc(O)c(O)c1`: the growth is 111% (inactive). On to `Cc1ccc(NC(=O)c2sc3nc4c(cc3c2N)C(=O)CCC4)cc1`, for which the growth is 29% (inactive). Same read-out and setting: in the case of `CCOC(=O)/C=C1/SC(=Nc2ccc(C#N)cc2)N(Cc2ccco2)C1=O` it was 38.9% (inactive); in that of `COP(=O)(OC)C(c1ccc(O)cc1)(c1ccc(O)cc1)c1ccc(O)cc1`, 113% (inactive); in that of `COc1ccccc1-n1c(-c2ccc(O)cc2C)cn2c3c(=O)[nH]c(=O)n(C)c3nc12`, 93.1% (inactive).
